Source: PubChem
Sampled rows, rich in hits. Any-hit rate of the full collection: about 0.75%.
Sa ugtP lethal: growth inhibition of ugtP-null S. aureus, primary screen, RN4220 ugtP deletion, OD600 | 16 h | growth inhibition, % (concentration not given with the values) | 330,000 compounds, 0.54% hits | AID 1259309, 2017; in the data active = growth inhibition above about 68%;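 note: plate controls were untreated wells for no effect and antibiotic for full effect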
Yp Topo-I inh: Yersinia pestis topoisomerase I inhibitors, primary screen, biochemical, cleavage product accumulation, plate reader, single point; DNA topoisomerase I (Yersinia pestis CO92); Y. pestis Topo-I cleavage product accumulation; 360,000 compounds, 0.064% hits; activity, % at 10 µM; in the data active = activity above about 50%, passing the limit was not always enough
TcdB inh: TcdB glycohydrolase inhibitors, primary screen, biochemical, single point, plate reader; Toxin B (Clostridioides difficile), P18177; TcdB glycohydrolase enzymatic assay; inhibition, % at 9.99 µM; 350,000 compounds, 0.24% hits; in the data active = inhibition above about 10%
Target sequence (P18177 whole entry, looked up): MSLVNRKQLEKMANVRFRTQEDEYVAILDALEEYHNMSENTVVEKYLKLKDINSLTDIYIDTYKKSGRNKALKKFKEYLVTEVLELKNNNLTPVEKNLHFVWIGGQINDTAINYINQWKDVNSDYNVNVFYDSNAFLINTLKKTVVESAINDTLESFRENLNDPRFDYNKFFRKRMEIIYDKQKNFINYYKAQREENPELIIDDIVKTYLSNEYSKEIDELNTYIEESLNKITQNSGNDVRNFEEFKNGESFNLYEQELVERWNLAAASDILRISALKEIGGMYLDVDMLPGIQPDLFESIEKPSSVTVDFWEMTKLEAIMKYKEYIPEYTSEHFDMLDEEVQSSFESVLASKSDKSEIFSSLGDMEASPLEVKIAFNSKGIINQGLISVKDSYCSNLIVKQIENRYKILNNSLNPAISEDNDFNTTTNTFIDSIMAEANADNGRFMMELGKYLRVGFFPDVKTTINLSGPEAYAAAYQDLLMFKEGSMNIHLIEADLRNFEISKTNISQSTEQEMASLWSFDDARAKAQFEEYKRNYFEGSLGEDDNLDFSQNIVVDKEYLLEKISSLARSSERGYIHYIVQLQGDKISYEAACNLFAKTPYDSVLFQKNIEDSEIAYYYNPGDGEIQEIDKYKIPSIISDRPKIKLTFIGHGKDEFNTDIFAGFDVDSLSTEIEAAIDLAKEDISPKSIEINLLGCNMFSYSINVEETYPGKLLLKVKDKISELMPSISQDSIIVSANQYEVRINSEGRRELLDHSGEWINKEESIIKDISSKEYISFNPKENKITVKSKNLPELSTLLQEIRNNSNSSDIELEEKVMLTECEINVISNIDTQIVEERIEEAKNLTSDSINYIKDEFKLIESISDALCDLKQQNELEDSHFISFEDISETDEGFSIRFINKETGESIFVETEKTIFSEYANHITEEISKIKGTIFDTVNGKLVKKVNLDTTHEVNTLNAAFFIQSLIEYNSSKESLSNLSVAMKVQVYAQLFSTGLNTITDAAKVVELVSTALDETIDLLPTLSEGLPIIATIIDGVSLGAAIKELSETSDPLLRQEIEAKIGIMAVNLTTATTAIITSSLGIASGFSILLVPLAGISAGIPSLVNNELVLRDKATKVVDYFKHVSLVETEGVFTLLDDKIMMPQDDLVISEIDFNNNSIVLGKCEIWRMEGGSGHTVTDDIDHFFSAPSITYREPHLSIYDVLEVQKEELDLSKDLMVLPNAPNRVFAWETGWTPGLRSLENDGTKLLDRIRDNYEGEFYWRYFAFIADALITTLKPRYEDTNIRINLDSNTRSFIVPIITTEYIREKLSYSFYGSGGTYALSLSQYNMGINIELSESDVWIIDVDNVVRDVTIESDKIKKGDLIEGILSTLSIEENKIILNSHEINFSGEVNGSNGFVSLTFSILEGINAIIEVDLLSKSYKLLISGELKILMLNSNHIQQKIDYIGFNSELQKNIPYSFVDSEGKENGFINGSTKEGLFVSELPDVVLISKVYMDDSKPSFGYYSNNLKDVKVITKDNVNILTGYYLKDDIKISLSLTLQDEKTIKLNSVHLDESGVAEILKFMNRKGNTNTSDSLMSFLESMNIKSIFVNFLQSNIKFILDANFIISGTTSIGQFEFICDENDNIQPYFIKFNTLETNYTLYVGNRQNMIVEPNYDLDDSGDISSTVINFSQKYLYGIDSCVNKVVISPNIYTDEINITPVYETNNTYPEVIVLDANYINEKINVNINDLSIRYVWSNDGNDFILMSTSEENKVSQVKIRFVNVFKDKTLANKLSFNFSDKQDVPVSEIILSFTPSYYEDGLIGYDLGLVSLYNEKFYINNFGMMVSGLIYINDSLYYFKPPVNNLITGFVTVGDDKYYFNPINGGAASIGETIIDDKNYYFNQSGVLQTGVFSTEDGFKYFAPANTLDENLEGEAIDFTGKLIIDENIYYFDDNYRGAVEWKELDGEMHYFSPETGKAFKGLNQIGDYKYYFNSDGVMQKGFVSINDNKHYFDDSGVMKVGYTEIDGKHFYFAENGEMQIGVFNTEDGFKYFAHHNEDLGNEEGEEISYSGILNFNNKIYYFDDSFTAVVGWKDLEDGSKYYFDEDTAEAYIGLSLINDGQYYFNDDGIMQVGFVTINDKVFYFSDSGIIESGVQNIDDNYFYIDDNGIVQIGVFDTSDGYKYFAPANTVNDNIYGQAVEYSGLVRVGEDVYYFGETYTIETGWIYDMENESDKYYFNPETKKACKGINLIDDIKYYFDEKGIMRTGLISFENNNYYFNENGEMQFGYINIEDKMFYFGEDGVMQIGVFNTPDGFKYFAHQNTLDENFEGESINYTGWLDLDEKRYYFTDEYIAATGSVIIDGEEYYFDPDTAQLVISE
RN4220 kill: growth inhibition of S. aureus RN4220, primary screen, OD600; 16 h; inhibition, % (test concentration not listed); 330,000 compounds, 0.33% hits; in the data active = inhibition above about 85%;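 note: plate controls were untreated cells for no effect and reference antibiotic for full effect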
Mtb BioA inh: M. tuberculosis BioA enzyme inhibitors, primary screen, biochemical, plate reader, single point, HTS; 7,8-diaminopelargonic acid synthase BioA (Mycobacterium tuberculosis); purified M. tuberculosis BioA enzyme; inhibition, % at 9.99 µM; 360,000 compounds, 0.096% hits; in the data active = inhibition above about 40%
Mtb hypoxia rep: PubChem AID 1159583; M. tuberculosis hypoxia-regulated fluorescent reporter, fluorescence; 300,000 compounds, 0.1% hits; fluorescence inhibition, % (no concentration beside the values); in the data active = fluorescence inhibition mostly above about 23%, no sharp cut-off; inactive = mostly below about 17%
Starred values were filed as active, the others as inactive; / = no result given; ! = a repeat was not active.

SMILES	Sa ugtP lethal	Yp Topo-I inh	TcdB inh	RN4220 kill	Mtb BioA inh	Mtb hypoxia rep
COC(=O)C(Cc1ccccc1)NC(=O)CSc1nc(C)cc(=O)[nH]1 (centres undefined)	8.9	6.1	22.0*	3.5	0.3	0.6
O=C(Nc1ccc(S(=O)(=O)NC2=NCCCCC2)cc1)c1cccs1	3.8	10.1	-3.2	2.3	0.7	30.1*
CCN1/C(=C\C=C\C2=[N+](CC)c3ccccc3C2(C)C)C(C)(C)c2ccccc21	100.4*	0.7	/	100.2*	-247.4	-82.1
O=[N+]([O-])c1ccc(NN=Cc2cc(Br)ccc2O)nc1	93.2*	-9.7	0.4	58.9	-3.0	37.3*
COc1cc(C=NNc2snc(SC)c2C#N)ccc1O	-3.1	/	/	3.2	/	8.9
O=C(Nc1ccc(S(=O)(=O)NC2=NCCCCC2)cc1)c1ccc([N+](=O)[O-])s1	9.5	-6.7	-0.3	6.9	11.8	17.2
O=C(O)CC1SC(=NN=CC2CC=CCC2)NC1=O (centres undefined)	-4.1	/	/	3.1	/	6.6
CC(=O)C1CCC2C3C=CC4=CC(=O)CC[C@@]4(C)C3CC[C@]12C (some centres undefined)	-2.8	/	/	5.8	/	-13.2
Cn1c2c(c(=O)n(C)c1=O)[C@@]1(C(=O)Nc3ccccc31)C(C#N)=C(N)O2	29.1	3.3	-7.7	87.0*	/	4.7
O=S(=O)(NN=C1CCCc2ccccc21)c1ccc(Br)cc1	-5.7	/	/	7.6	/	/
CCC(C)(C)c1ccc(OCCCC[n+]2cccc(C)c2C)c(C(C)(C)CC)c1	100.5*	-0.5	9.8	100.8*	9.2	/
CC1CCN(c2nc(-c3ccccc3)cc(C(F)(F)F)n2)CC1	87.5*	5.3	/	-0.2	-0.2	12.8
Clc1ccc(SCNc2ccccc2Cl)cc1	87.8*	6.4	-0.2	3.3	-1.5	5.8
CCCOc1ccc2oc(=O)c3c(c2c1)CCCN3C(=O)CN1CCc2ccccc2C1	85.8*	7.2	/	9.9	-1.0	/
COc1ccc(C(=O)NC(C(=O)NCc2ccccc2OC)C(C)C)cc1 (centres undefined)	2.4	4.7	14.7*	0.9	/	0.6
CC(CCc1ccc2c(c1)OCO2)=N/N=C1/NC(=O)CC(C(=O)Nc2ccc(Cl)cc2)S1 (centres undefined)	-14.0	/	/	-0.3	/	-5.9
COc1ccc(-c2nc(CN3CCN(Cc4cccc(Cl)c4)CC3)c(C)o2)cc1	5.5	28.0	1.1	3.1	2.4	11.0
O=C(COC(=O)/C=C/c1ccccc1)Nc1cccnc1Cl	-2.1	9.1	-1.9	2.8	-0.5	10.2
CC(OC(=O)c1oc2ccccc2c1COc1ccccc1)C(=O)NC(N)=O (centres undefined)	3.4	6.6	1.2	2.5	/	-0.2
O=C(COc1cccc(Cl)c1)NN=Cc1cc2ccccc2nc1Cl	1.3	/	/	11.3	/	-2.9
CC(OC(=O)c1oc2ccccc2c1CSC1CCCCC1)C(=O)NC(N)=O (centres undefined)	99.0*	11.5	/	-6.3	0.2	-2.8
CCOc1ccc(C=NNc2ccc(S(=O)(=O)Nc3ccccc3C(=O)O)cc2[N+](=O)[O-])cc1	91.2*	3.2	1.2	-5.8	-2.8	13.5
CN1CCC(Oc2ccc(Sc3ccccc3)cc2)CC1	94.0*	-0.8	-0.7	-0.9	3.4	15.9
COc1ccc(C=NN2CCOCC2)cc1O	-1.0	/	/	2.9	/	1.4
O=S1(=O)C=C(Sc2nc3cc(Cl)ccc3o2)c2ccccc21	90.6*	3.3	/	42.4	-2.8	/
SMILES	Sa ugtP lethal	Yp Topo-I inh	TcdB inh	RN4220 kill	Mtb BioA inh	Mtb hypoxia rep
COc1cc(/C=C/c2ccc3c([N+](=O)[O-])cccc3n2)ccc1OCC(=O)O	7.3	2.9	0.5	4.4	0.5	76.9*
Cc1ccc(CSc2nc3c(c(N(C)C)n2)CCCC3)cc1	-10.5	58.8*	/	5.0	-0.6	16.6
Cc1ccc(NN=Cc2ccc3c(c2)OCCO3)cc1Cl	6.3	/	/	-0.7	/	3.4
COc1ccc(NC(=O)c2cc(S(=O)(=O)N3CCc4ccccc43)cn2C)cc1OC	6.7	30.1	16.0*	-1.8	-0.3	8.5
CC(=O)Oc1c(C)cc(Cl)cc1C(=O)Nc1ccc([N+](=O)[O-])cc1Cl	96.0*	7.9	0.2	97.9*	/	/
CCC(C)=NNc1nc2sc3c(c2c(=O)[nH]1)CC(C)(C)OC3	15.5	/	/	11.6	/	-6.0
